Molecules are shown by their SMILES. Out of some 1,400 compounds screened, about 560 (40%) were called active.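 Rule for the calls: active = mean inhibition over duplicate tests at 10 µM above 50%; inactive = the rest.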 So high a share suggests a set chosen from earlier hits. Some of the results follow.

This experiment can be described thus: ASC/caspase-1 reporter retest in S. cerevisiae at one dose, specificity check for NALP1 project (AID 488857). The note with it: S. cerevisiae ASC/Caspase-1, beta-galactosidase luminescence, 24 h; at 10 µM; active compounds read high.
A word on the inhibition: it is the drop in the measured response relative to a control, in per cent. Take `Cc1cccc(C)c1C(OCCN(C)C)C1CCCCC1` (centres undefined): the inhibition is 35.5% (inactive).

For the molecule `O=C(COC(=O)CCSc1ccccc1)NCc1ccccc1Cl`, the inhibition was 29.2% (inactive).

As for `NNC(=S)NCc1cccnc1`, the inhibition was 37.2% (inactive).

With `CC1(C)CC(=O)c2cc(C(=O)O)c(=O)n(-c3ccccc3)c2C1`, the inhibition is 37.4% (inactive).

In the case of `COC(=O)CSC1=C(C#N)C(=O)NC(c2ccccc2)S1` (centres undefined), the inhibition was 39.5% (inactive).

As for `Cn1c(SCC(=O)NC(c2ccccc2)c2ccccc2)nnc1-c1cccs1`, the inhibition is 35.6% (inactive).

Consider `Fc1ccc(Nc2nc(Oc3ccccc3F)nc(N3CCCC3)n2)cc1`, for which the inhibition was 41.3% (inactive).

Consider `c1cnc2c(c1)ccc1cccnc12`, for which the inhibition was 84.1% (active).

Take `Cc1cc(C)cc(N2C(=O)CC(Sc3ncn[nH]3)C2=O)c1` (centres undefined): the inhibition is 63.5% (active).

Consider `CCN(CCO)Cc1csc2ccc(Br)cc12`, for which the inhibition was 55.5% (active).

Turning to `COc1ccc2c(c1)NC(=O)CC(c1ccccc1)=N2`, the inhibition is 43.8% (inactive).

Take `CCOc1ccccc1C1CC(=O)NC(SCC(=O)Nc2nccs2)=C1C#N` (centres undefined): the inhibition is 10.7% (inactive).

Turning to `Cc1cccc(C(=O)NNC(=O)CN2C(=O)c3ccccc3C2=O)c1`, the inhibition was 32.6% (inactive).

For the molecule `Cc1ccc(NCC(=O)Nc2c(C)n(C)n(-c3ccccc3)c2=O)cc1S(=O)(=O)N(C)C`, the inhibition was 10.7% (inactive).

Regarding `CCCCCCCCNC(C)C(O)c1ccc(SC(C)C)cc1` (centres undefined), the inhibition is 38.9% (inactive).

For the molecule `C/C(=N\NC(=O)c1c[nH]c2ccccc12)c1ccco1`, the inhibition was 40.6% (inactive).

With `O=C(COC(=O)c1ccc(-c2ccc([N+](=O)[O-])cc2)o1)NC(=O)NC1CCCCC1`, the inhibition was 46.6% (inactive).

With `O=C(Nc1ccc2nc3n(c(=O)c2c1)CCCC3)c1cc([N+](=O)[O-])ccc1F`, the inhibition is 79.8% (active).

Take `O=C(N/N=C/c1cc2c3c(c1O)CCCN3CCC2)c1ccccc1O`: the inhibition was 34.8% (inactive).

On to `CC(NCCC(c1ccccc1)c1ccccc1)c1ccccc1` (centres undefined), for which the inhibition is 50.4% (active).

For `N/C(Cc1ccccc1)=N\OC(=O)c1cccc2ccccc12`, the inhibition is 51.2% (active).

`c1ccc(Nc2ccccn2)cc1`: the inhibition was 34.5% (inactive).

Turning to `CCOC(=O)COc1ccc2ccccc2c1/C=C/[N+](=O)[O-]`, the inhibition was 99.9% (active).

For the molecule `O=C(c1nnsc1S(=O)c1ccc(Cl)cc1)N1CCOCC1` (centres undefined), the inhibition was 71.7% (active).

With `CCC(=O)c1ccc(OCC(O)CN2CCN(c3cccc(C(F)(F)F)c3)CC2)cc1` (centres undefined), the inhibition was 65.7% (active).

As to `COc1cc(/C=C2/CCc3ccccc3C2=O)cc(OC)c1OC`, the inhibition was 69.8% (active).

Take `Cc1ccc(OCc2nc(-c3ccc(Cl)cc3)n[nH]2)cc1`: the inhibition is 78.2% (active).

As to `Cc1ccccc1OCCCSc1nc2ccccc2[nH]1`, the inhibition was 75% (active).

As for `Cc1noc(C)c1S(=O)(=O)N1CCC(C(=O)N2CCC(N3CCCCC3)CC2)CC1`, the inhibition was 23.3% (inactive).

Source of the values: PubChem BioAssay AID488857 (Sanford-Burnham Center for Chemical Genomics, 2010).
